Assay results taken from PubChem BioAssay (EPA / NIEHS).
Values joined by “and” are separate entries in the source; they are usually repeats but may differ in a detail not shown here. Identical values can stand only once. The source holds several records for some structures; these can differ, active in one and inactive in another. Active and inactive are the calls of the source. The calls were made as follows: active = hit-call score of the fitted dose curve at least 0.9, where 1 is the maximum; inactive = score below 0.9.

Assay: ATG_ISRE_CIS: Attagene CIS-FACTORIAL HepG2 Assay for human Interferon Regulatory Factor 1 (IRF1) binding to an Interferon-Stimulated Response Element (ISRE) (AID 2282948)
Conditions: HepG2 ISRE cis-reporter (Attagene), mRNA transcription readout; actives raise or lower the signal
Procedure, shortened: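 Uses HepG2 liver cells transfected with cis-regulated reporters and measures mRNA 24 h post-dosing through RT-PCR, primer-extension labelling and capillary electrophoresis, with DMSO as negative control.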

**Q.** For NC(N)=NC(N)=NCCc1ccccc1, which outcome is on record?
**A.** inactive

**Q.** For CC/C=C\CCOC(=O)C(C)C, which outcome is on record?
**A.** inactive

**Q.** For CC(C)=CCCC(C)=CC(=O)O, which outcome is on record?
**A.** inactive

**Q.** Which outcome does the source give for CCC=C(C)C=O here?
**A.** inactive

**Q.** Which outcome does the source give for C=C1CC[C@H]2O[C@]2(C)CC[C@@H]2[C@@H]1CC2(C)C here?
**A.** inactive

**Q.** Which outcome does the source give for CCC(=O)OC/C=C(\C)CCC=C(C)C here?
**A.** inactive

**Q.** With CCO[Si](CCC#N)(OCC)OCC as the compound, how does the outcome read?
**A.** inactive

**Q.** With CC(C)(O)CCc1ccccc1 as the compound, how does the outcome read?
**A.** inactive

**Q.** For CC(=O)C1C(=O)C=C(C)OC1=O (stereo unspecified), which outcome is on record?
**A.** inactive

**Q.** For CCc1cccc(O)c1, which outcome is on record?
**A.** inactive

**Q.** Which outcome does the source give for CC(CO)(CO)[N+](=O)[O-] here?
**A.** inactive

**Q.** For C[C@H](CCC(=O)O)[C@H]1CC[C@H]2[C@@H]3CC[C@@H]4C[C@H](O)CC[C@]4(C)[C@H]3CC[C@]12C, which AC50 is on record?
**A.** 27.4 µM (active)

**Q.** For CCC(C)(C)C1CCC(OC)CC1 (stereo unspecified), which outcome is on record?
**A.** inactive

**Q.** With C=CC(=O)OCC(CO)(COC(=O)C=C)COC(=O)C=C as the compound, how does the AC50 read?
**A.** 7.12 µM (active)

**Q.** With CC(=O)CC(=O)N(C)C as the compound, how does the outcome read?
**A.** inactive

**Q.** For CCCc1ccc(O)cc1, which outcome is on record?
**A.** inactive

**Q.** Which outcome does the source give for C=C1CC/C=C(\C)CC[C@@H]2[C@@H]1CC2(C)C here?
**A.** inactive

**Q.** Which outcome does the source give for CCCCCCCCCCOC(=O)c1ccccc1C(=O)OCCCCCCCC here?
**A.** inactive

**Q.** With CC(O)COCC(C)O (stereo unspecified) as the compound, how does the outcome read?
**A.** inactive

**Q.** For O=C1CCCCCCCCCCCC(=O)OCCO1, which outcome is on record?
**A.** inactive

**Q.** With NC(=O)c1c(Cl)cccc1Cl as the compound, how does the outcome read?
**A.** inactive

**Q.** For c1ccc2c(c1)-c1ccc3ccc4cccc5cc-2c1c3c45, which outcome is on record?
**A.** inactive

**Q.** For CC1=C(C=O)C(C)(C)CCC1, which outcome is on record?
**A.** inactive

**Q.** For CC(C)OB(OC(C)C)OC(C)C, which outcome is on record?
**A.** inactive

**Q.** Which outcome does the source give for COc1ccc2[nH]cc(CCNC(C)=O)c2c1 here?
**A.** inactive

**Q.** With CCC(=O)OCC=Cc1ccccc1 as the compound, how does the outcome read?
**A.** inactive

**Q.** For CC(C)CCOC(=O)CC(C)C, which outcome is on record?
**A.** inactive

**Q.** With C#C[C@]1(O)CC[C@H]2[C@@H]3CCc4cc(O)ccc4[C@H]3CC[C@@]21C as the compound, how does the AC50 read?
**A.** 33.4 µM (active) and 27.3 µM (active)

**Q.** What about the outcome of the same compound?
**A.** inactive

**Q.** With O=c1cc[nH]cc1 as the compound, how does the outcome read?
**A.** inactive

**Q.** Which outcome does the source give for CCC(C)(CCCC(C)C)OC(C)=O (stereo unspecified) here?
**A.** inactive

**Q.** For O=C1OCc2ccccc21, which outcome is on record?
**A.** inactive

Assay: ATG_M_32_CIS: Attagene CIS-FACTORIAL HepG2 Assay for M32 Transcription Factor (Internal Marker) (AID 2282949);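 also: background control marker of the multiplexed CIS panel rather than a real target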
Conditions: HepG2 Attagene cis-factorial M32 reporter, mRNA; actives raise or lower the signal
Procedure, shortened: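 Transient MRTU transfection of HepG2; 24 h compound treatment; TriZol RNA, oligo(dT) RT, reporter PCR, 6-FAM primer extension, HpaI cut, CE. Gain/loss of signal vs DMSO.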

**Q.** With NC(N)=NC(N)=NCCc1ccccc1 as the compound, how does the outcome read?
**A.** inactive

**Q.** Which outcome does the source give for CC/C=C\CCOC(=O)C(C)C here?
**A.** inactive

**Q.** For CC(C)=CCCC(C)=CC(=O)O, which outcome is on record?
**A.** inactive

**Q.** With CCC=C(C)C=O as the compound, how does the outcome read?
**A.** inactive

**Q.** With C=C1CC[C@H]2O[C@]2(C)CC[C@@H]2[C@@H]1CC2(C)C as the compound, how does the outcome read?
**A.** inactive

**Q.** For CCC(=O)OC/C=C(\C)CCC=C(C)C, which outcome is on record?
**A.** inactive

**Q.** With CCO[Si](CCC#N)(OCC)OCC as the compound, how does the outcome read?
**A.** inactive

**Q.** With CC(C)(O)CCc1ccccc1 as the compound, how does the outcome read?
**A.** inactive

**Q.** With CC(CO)(CO)[N+](=O)[O-] as the compound, how does the outcome read?
**A.** inactive

**Q.** For C[C@H](CCC(=O)O)[C@H]1CC[C@H]2[C@@H]3CC[C@@H]4C[C@H](O)CC[C@]4(C)[C@H]3CC[C@]12C, which outcome is on record?
**A.** inactive

**Q.** Which outcome does the source give for CCC(C)(C)C1CCC(OC)CC1 (stereo unspecified) here?
**A.** inactive

**Q.** With C=CC(=O)OCC(CO)(COC(=O)C=C)COC(=O)C=C as the compound, how does the AC50 read?
**A.** 122 µM (active)

**Q.** With CN(C)c1ccc(C=O)cc1 as the compound, how does the outcome read?
**A.** inactive

**Q.** Which outcome does the source give for CC1=CCC(C(C)(C)O)CC1 (stereo unspecified) here?
**A.** inactive

**Q.** For CCCc1ccc(O)cc1, which outcome is on record?
**A.** inactive

**Q.** For C=C1CC/C=C(\C)CC[C@@H]2[C@@H]1CC2(C)C, which outcome is on record?
**A.** inactive

**Q.** For C=CC(C)(CCC=C(C)C)OC(=O)CC (stereo unspecified), which outcome is on record?
**A.** inactive

**Q.** For CCCCCCCCCCOC(=O)c1ccccc1C(=O)OCCCCCCCC, which outcome is on record?
**A.** inactive

**Q.** With CC(O)COCC(C)O (stereo unspecified) as the compound, how does the outcome read?
**A.** inactive

**Q.** With O=C1CCCCCCCCCCCC(=O)OCCO1 as the compound, how does the outcome read?
**A.** inactive

**Q.** With c1ccc2c(c1)-c1ccc3ccc4cccc5cc-2c1c3c45 as the compound, how does the outcome read?
**A.** inactive

**Q.** Which outcome does the source give for CC(C)OB(OC(C)C)OC(C)C here?
**A.** inactive

**Q.** For COc1ccc2[nH]cc(CCNC(C)=O)c2c1, which outcome is on record?
**A.** inactive

**Q.** With CCC(=O)OCC=Cc1ccccc1 as the compound, how does the outcome read?
**A.** inactive

**Q.** Which outcome does the source give for CC(C)CCOC(=O)CC(C)C here?
**A.** inactive

**Q.** For C#C[C@]1(O)CC[C@H]2[C@@H]3CCc4cc(O)ccc4[C@H]3CC[C@@]21C, which AC50 is on record?
**A.** 161 µM (active)

**Q.** What about the outcome of the same compound?
**A.** inactive

**Q.** For O=c1cc[nH]cc1, which outcome is on record?
**A.** inactive

**Q.** With CCC(C)(CCCC(C)C)OC(C)=O (stereo unspecified) as the compound, how does the outcome read?
**A.** inactive

**Q.** Which outcome does the source give for O=C1OCc2ccccc21 here?
**A.** inactive

Assay: ATG_M_06_CIS: Attagene CIS-FACTORIAL HepG2 Assay for M06 Transcription Factor (Internal Marker) (AID 2282950)
Conditions: HepG2 Attagene CIS-FACTORIAL M06 internal marker reporter; actives raise or lower the signal
Procedure, shortened: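 Read-out is fluorescence of labelled reporter cDNA fragments resolved by capillary electrophoresis after RT-PCR. Cells: HepG2 carrying transfected cis-promoter reporter units, treated 24 h. Gain or loss of signal fitted relative to DMSO.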

**Q.** With NC(N)=NC(N)=NCCc1ccccc1 as the compound, how does the outcome read?
**A.** inactive

**Q.** For CC/C=C\CCOC(=O)C(C)C, which outcome is on record?
**A.** inactive

**Q.** For CC(C)=CCCC(C)=CC(=O)O, which outcome is on record?
**A.** inactive

**Q.** Which outcome does the source give for CCC=C(C)C=O here?
**A.** inactive

**Q.** With C=C1CC[C@H]2O[C@]2(C)CC[C@@H]2[C@@H]1CC2(C)C as the compound, how does the outcome read?
**A.** inactive

**Q.** Which outcome does the source give for CCO[Si](CCC#N)(OCC)OCC here?
**A.** inactive

**Q.** Which outcome does the source give for CC(C)(O)CCc1ccccc1 here?
**A.** inactive

**Q.** Which outcome does the source give for CC(=O)C1C(=O)C=C(C)OC1=O (stereo unspecified) here?
**A.** inactive

**Q.** For CCc1cccc(O)c1, which outcome is on record?
**A.** inactive

**Q.** Which outcome does the source give for CC(CO)(CO)[N+](=O)[O-] here?
**A.** inactive

**Q.** With C[C@H](CCC(=O)O)[C@H]1CC[C@H]2[C@@H]3CC[C@@H]4C[C@H](O)CC[C@]4(C)[C@H]3CC[C@]12C as the compound, how does the outcome read?
**A.** inactive

**Q.** Which outcome does the source give for CCC(C)(C)C1CCC(OC)CC1 (stereo unspecified) here?
**A.** inactive

**Q.** With C=CC(=O)OCC(CO)(COC(=O)C=C)COC(=O)C=C as the compound, how does the outcome read?
**A.** inactive

**Q.** Which outcome does the source give for CN(C)c1ccc(C=O)cc1 here?
**A.** inactive

**Q.** Which outcome does the source give for CC1=CCC(C(C)(C)O)CC1 (stereo unspecified) here?
**A.** inactive

**Q.** Which outcome does the source give for CC(=O)CC(=O)N(C)C here?
**A.** inactive

**Q.** Which outcome does the source give for CCCc1ccc(O)cc1 here?
**A.** inactive

**Q.** For C=C1CC/C=C(\C)CC[C@@H]2[C@@H]1CC2(C)C, which outcome is on record?
**A.** inactive

**Q.** For C=CC(C)(CCC=C(C)C)OC(=O)CC (stereo unspecified), which outcome is on record?
**A.** inactive

**Q.** For CCCCCCCCCCOC(=O)c1ccccc1C(=O)OCCCCCCCC, which outcome is on record?
**A.** inactive

**Q.** Which outcome does the source give for O=C1CCCCCCCCCCCC(=O)OCCO1 here?
**A.** inactive

**Q.** Which outcome does the source give for NC(=O)c1c(Cl)cccc1Cl here?
**A.** inactive

**Q.** For c1ccc2c(c1)-c1ccc3ccc4cccc5cc-2c1c3c45, which outcome is on record?
**A.** inactive

**Q.** Which outcome does the source give for CC1=C(C=O)C(C)(C)CCC1 here?
**A.** inactive

**Q.** For CC(C)CCOC(=O)CC(C)C, which outcome is on record?
**A.** inactive

**Q.** With C#C[C@]1(O)CC[C@H]2[C@@H]3CCc4cc(O)ccc4[C@H]3CC[C@@]21C as the compound, how does the outcome read?
**A.** inactive

**Q.** For O=c1cc[nH]cc1, which outcome is on record?
**A.** inactive

**Q.** With CCC(C)(CCCC(C)C)OC(C)=O (stereo unspecified) as the compound, how does the outcome read?
**A.** inactive

**Q.** For O=C1OCc2ccccc21, which outcome is on record?
**A.** inactive
